About 83,000 compounds went through this panel and 20% of them were active in at least one assay; those are over-represented in the sample as a whole.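 Treatment: one concentration, 48 hours, 96-well format. Scoring: percent growth, with anything below 10 considered active.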 Unmarked numbers belong to inactive results. Activity calls are given as the source filed them.

Holding throughout (test): NCI-60 one-dose screen, 48 h (100 = growth as untreated, 0 = no growth, -100 = all killed)
One test deals with NCI-H23 lung. The note with it: 10 µM unless noted.
The subject of another test is NCI-H226 lung. The note with it: 10 µM unless noted.
Another test deals with NCI-H322M lung. The note with it: 10 µM unless noted.
The next test concerns HOP-62 NSCLC. The note with it: 10 µM unless noted.
Another test concerns NCI-H460 lung. The note with it: 10 µM unless noted.
Another test deals with HOP-92 NSCLC. Particulars: 10 µM unless noted.
A further test deals with NCI-H522 lung. Particulars: 10 µM unless noted.
The test system of another test is A549/ATCC NSCLC. The note with it: 10 µM unless noted.
Another test concerns 786-0 renal. The note with it: 10 µM unless noted.
For another test, the system named is COLO 205 colon. Particulars: 10 µM unless noted.
For a further test, the system named is DU-145 prostate. Particulars: 10 µM unless noted.
Another test deals with K-562 leukemia. Particulars: 10 µM unless noted.
The next test relates to MALME-3M melanoma. Particulars: 10 µM unless noted.
The subject of a further test is MDA-MB-231 breast. The note with it: 10 µM unless noted.
The next test has as its system RXF 393 renal. The note with it: 10 µM unless noted.
For the next test, the system named is SF-268 CNS. Particulars: 10 µM unless noted.
Another test concerns SF-295 CNS. Particulars: 10 µM unless noted.
The test system of a further test is SF-539 CNS. Particulars: 10 µM unless noted.
In the next test the test system is M14 melanoma. The note with it: 10 µM unless noted.
For a further test, the system named is UACC-257 melanoma. Particulars: 10 µM.

For the compound `O=C1OC(c2ccccc2)=N/C1=C\c1ccc([N+](=O)[O-])cc1`, the growth in the test on NCI-H23 lung is 100%; in the test with NCI-H226 lung it was 93.6%; in the test with NCI-H322M lung, 96.2%; in the test on HOP-62 NSCLC it was 90.1%; in the test on NCI-H460 lung, 94.6%; in the test on HOP-92 NSCLC it was 87.1%. Besides, the growth with NCI-H522 lung is 94.9%; in the test on A549/ATCC NSCLC, 120%; in the test on 786-0 renal, 98.6%; in the test on COLO 205 colon it was 109%; in the test on DU-145 prostate, 109%; with K-562 leukemia it was 112%. Besides, the growth in the test with MALME-3M melanoma was 89%; with MDA-MB-231 breast, 94.1%; with RXF 393 renal, 101%; in the test with SF-268 CNS it was 101%; in the test on SF-295 CNS, 103%; with SF-539 CNS, 99.2%. Also, the growth in the test on M14 melanoma is 95.4%.

Turning to `COc1ccc(N=C2NN=C(c3ccc(F)cc3)CS2)cc1OC`, the growth in the test on NCI-H23 lung is 104%; in the test with NCI-H226 lung, 78.5%; with NCI-H322M lung it was 96.4%; in the test with HOP-62 NSCLC, 96.3%; in the test on NCI-H460 lung, 107%; with HOP-92 NSCLC, 72.8%. In addition, the growth in the test with NCI-H522 lung is 89%; in the test on A549/ATCC NSCLC it was 92.4%; in the test on 786-0 renal, 88%; in the test on COLO 205 colon, 98.7%; in the test on DU-145 prostate, 103%; with K-562 leukemia it was 107%. Moreover, the growth with MALME-3M melanoma was 104%; in the test with MDA-MB-231 breast, 91.6%; in the test on RXF 393 renal it was 78.3%; with SF-268 CNS, 116%; with SF-295 CNS, 90.8%; in the test on SF-539 CNS it was 102%. Besides, the growth with M14 melanoma is 105%.

Take `CC1Cc2c(N(C)C)ncnc2N(C)c2ccc(Cl)cc21` (centres undefined): the growth was 50.1% in the test on NCI-H23 lung; 85.6% in the test on NCI-H226 lung; 73.2% in the test with NCI-H322M lung; 41.9% with HOP-62 NSCLC; 14.5% in the test on NCI-H460 lung; 58% in the test with HOP-92 NSCLC. Further, the growth is 13.4% with NCI-H522 lung; 55.8% with A549/ATCC NSCLC; 31.1% in the test with 786-0 renal; 36% in the test with COLO 205 colon; 52.4% in the test on DU-145 prostate; 14.3% in the test on K-562 leukemia. The growth in the test with MALME-3M melanoma is 51.4%; with MDA-MB-231 breast, 55%; with RXF 393 renal it was 42.6%; with SF-268 CNS, 44.5%; with SF-295 CNS, 3.45% (active); in the test on SF-539 CNS, 4.81% (active). Further, the growth in the test on M14 melanoma was 22.2%.

In the case of `CCn1cc(C(=O)O)c(=O)c2cc(F)c(N3CCN(S(=O)(=O)c4cccc5ccccc45)CC3)cc21`, the growth was 0.0593% (active) with NCI-H23 lung; 21.9% in the test with NCI-H226 lung; -14.5% (active) in the test with NCI-H322M lung; 15.1% in the test with HOP-62 NSCLC; 8.04% (active) with NCI-H460 lung; -8.49% (active) in the test with HOP-92 NSCLC. Besides, the growth was -33.9% (active) with NCI-H522 lung; 3.78% (active) in the test on A549/ATCC NSCLC; 24.3% with 786-0 renal; -87.6% (active) in the test on COLO 205 colon; 18.9% with DU-145 prostate; 15.4% with K-562 leukemia. Moreover, the growth was -16% (active) with MALME-3M melanoma; 23.9% in the test with MDA-MB-231 breast; 29% in the test with RXF 393 renal; 16.4% with SF-268 CNS; 7.68% (active) in the test on SF-295 CNS; 17.4% in the test with SF-539 CNS. Moreover, the growth in the test on UACC-257 melanoma is 14%; in the test with M14 melanoma it was 17.9%.

As to `Cc1nc2scc(-c3ccccc3)n2c(=O)c1CCO`, the growth is 99.6% in the test with NCI-H23 lung; 99.9% in the test with NCI-H226 lung; 103% in the test on NCI-H322M lung; 92.5% with HOP-62 NSCLC; 100% in the test on NCI-H460 lung; 84.6% in the test on HOP-92 NSCLC. For the same compound, the growth with NCI-H522 lung is 99.1%; in the test on A549/ATCC NSCLC, 93.6%; in the test with 786-0 renal, 106%; with COLO 205 colon, 108%; with DU-145 prostate it was 108%; in the test with K-562 leukemia, 98.4%. Besides, the growth was 102% with MALME-3M melanoma; 97.3% with MDA-MB-231 breast; 106% in the test on RXF 393 renal; 97.5% in the test with SF-268 CNS; 102% in the test with SF-295 CNS; 100% with SF-539 CNS. Also, the growth in the test with M14 melanoma is 101%.

As for `CCn1c(=O)c2c(=O)c3c4c(oc3oc2c2ccccc21)C(=O)c1ccccc1C4=O`, the growth in the test with NCI-H23 lung is 66.8%; in the test on NCI-H226 lung it was 99.4%; in the test on NCI-H322M lung, 97.7%; in the test with HOP-62 NSCLC, 80.3%; in the test on NCI-H460 lung, 83.7%; in the test on HOP-92 NSCLC, 50.8%. The growth with NCI-H522 lung was 65.5%; in the test on A549/ATCC NSCLC, 82.4%; in the test on 786-0 renal it was 105%; with COLO 205 colon it was 110%; in the test with DU-145 prostate, 92.4%; in the test on K-562 leukemia, 28.6%. The growth is 113% in the test on MALME-3M melanoma; 6.33% (active) in the test on MDA-MB-231 breast; 106% in the test with RXF 393 renal; 84.3% in the test with SF-268 CNS; 95.1% in the test with SF-295 CNS; 89.9% with SF-539 CNS. The growth in the test on UACC-257 melanoma was 90.6%; in the test on M14 melanoma, 89.8%.

As to `C#CCC1(c2ccc(F)c(F)c2)NS(=O)(=O)c2ccccc21` (centres undefined), the growth in the test with NCI-H23 lung is 98.1%; in the test on NCI-H226 lung, 103%; in the test with NCI-H322M lung it was 90.5%; in the test with HOP-62 NSCLC it was 86.2%; with NCI-H460 lung it was 108%; in the test on HOP-92 NSCLC, 106%. Also, the growth with NCI-H522 lung is 65.5%; in the test on A549/ATCC NSCLC, 76.9%; in the test with 786-0 renal, 101%; in the test with COLO 205 colon it was 110%; in the test on DU-145 prostate it was 107%; in the test with K-562 leukemia, 89.4%. The growth with MALME-3M melanoma is 93.7%; in the test on MDA-MB-231 breast, 109%; in the test on RXF 393 renal, 114%; in the test with SF-268 CNS, 102%; with SF-295 CNS, 105%; with SF-539 CNS, 104%. Also, the growth in the test with M14 melanoma is 107%.

For `Nc1ccccc1C#C/C=C\C#Cc1cccc(O)c1`, the growth in the test on NCI-H23 lung was 97.3%; with NCI-H226 lung it was 95.4%; in the test on NCI-H322M lung, 93.6%; with HOP-62 NSCLC, 40.2%; in the test with NCI-H460 lung it was 34.7%; with HOP-92 NSCLC it was -30.1% (active). Further, the growth with NCI-H522 lung was 52.9%; in the test with A549/ATCC NSCLC it was 64.5%; with 786-0 renal, 61.5%; in the test with COLO 205 colon, 81.2%; with DU-145 prostate, 73.1%; in the test on K-562 leukemia, 30.9%. The growth with MALME-3M melanoma was 51.6%; in the test on MDA-MB-231 breast, 39.7%; in the test with RXF 393 renal, 59%; with SF-268 CNS it was 65.3%; in the test on SF-295 CNS, 40.2%; in the test on SF-539 CNS, 42.9%. Besides, in the test on M14 melanoma, the growth was 31.5%.
